A selection: hits, their analogues and other compounds. The true share with any hit is near 11%.
AMA1 RON2 block = disrupts binding of P. falciparum AMA1 to RON2. Potency, µM (doses to about 58.2 µM), actives largely listed as inhibitors. actives 0.2% (n = 360,000). AlphaScreen AMA1-biotinylated RON2 peptide binding; also: nearly all actives have a fitted effect of over 45% in size
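AMA1 (3D7) with his tag at 25 nM final met compounds first, then biotinylated RON2 peptide at 25 nM; detection used donor plus acceptor beads, 10 µg/mL apiece, read by AlphaScreen after 30 min at room temperature.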
Pf growth 96h = P. falciparum growth inhibition at 96 hour, primary screen for plastid delayed-death inhibitors. P. falciparum luciferase reporter growth, 96 h. Potency, µM (highest dose often 28.7 µM), most hits filed as inhibitors. actives 6.9% (n = 320,000)
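Compounds incubated with erythrocytes infected by luciferase-expressing P. falciparum (2% hematocrit, 0.05% parasitemia final) for 96 hours, 37 C in 5% CO2. Growth inhibition scored as decreased luciferase luminescence.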
Sm TGR inh = inhibitors of Schistosoma mansoni thioredoxin glutathione reductase; purified TGR, DTNB reduction, TNB absorbance 405 nm; Potency, µM (top dose mostly 114 µM), most hits filed as inhibitors; Q962Y6; actives 3% (n = 360,000); also: nearly all actives have a fitted effect of over 60% in size
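TGR 20 nM + NADPH 100 uM (dispensed conc.), cpd preinc 15 min RT; start with NADPH (500 uM addition) then DTNB (15 mM addition). Kinetic TNB absorbance, 405 nm filter. Four-parameter Hill fit across titration.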
NS1 function inh = blocks influenza NS1 protein function | Potency, µM (titrated, usually from 46.1 µM) | actives 0.4% (n = 270,000) | AID 2326; calls by dose curve; also: actives are rising curves; nearly all actives have a fitted effect of over 50% in size
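Recovery from NS1-induced slow growth read by OD600 in budding yeast switched to galactose assay medium (pH 6.0, -URA) at 1:100 dilution. Compound 23 nl per well; the matching strain lacking NS1 serves as control.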
Pf growth 48h = P. falciparum growth inhibition at 48 hours (one generation). P. falciparum luciferase growth in erythrocytes, 48 h. AID 504832. actives 5.9% (n = 310,000). Potency, µM (highest dose often 28.7 µM), most hits filed as inhibitors
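Compounds are pin-transferred into medium, infected erythrocytes (2% hematocrit, 0.1% parasitemia final) are added, and plates sit one parasite generation at 37 C in 5% CO2. Detection reagent is then added and luminescence measured.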
Each line names hits and unclear results; the compound was inactive in the other large screens. Unless noted, calls follow the shape of the dose curve; as a rule, active = well fitted curve in the direction sought with a large enough effect; inconclusive = small, poorly fitted or top-dose-only effect, or another doubt; inactive = no such curve, though single readings can be large; an effect the other way counts as inactive or inconclusive.

CCc1ccc(OC(=O)/C=C/c2ccco2)cc1	Pf growth 96h inconclusive, Sm TGR inh 28.2µM
COc1ccc([C@H]2CC(=O)C=C(c3ccc(OC(F)(F)F)cc3)C2)cc1	none (no result: NS1 function inh)
CCOc1cc2c(cc1OCC)-n1cccc1C(c1cccc(F)c1)NC2 (stereo not given)	AMA1 RON2 block inconclusive, Pf growth 96h 9.3µM, Pf growth 48h 13µM
CCNc1nc(NCC)n2c(SCC(=O)Nc3cc(OC)ccc3OC)nnc2n1	Pf growth 96h 8.3µM, Pf growth 48h inconclusive (no result: NS1 function inh)
COc1ccc(NC(=S)NC(NC(C)=O)C(Cl)(Cl)Cl)c([N+](=O)[O-])c1 (stereo not given)	Pf growth 96h inconclusive
Fc1ccc(Nc2nnc(C(F)(F)F)s2)cc1	Pf growth 96h inconclusive, Pf growth 48h inconclusive
Cc1ccc(/C=c2\sc3n(c2=O)CN(c2ccc(Br)cc2)CN=3)o1	Pf growth 96h inconclusive, Sm TGR inh 12.6µM
O=C(CCl)Nc1cn(-c2ccccc2)nc1-c1ccccc1	Pf growth 96h inconclusive, Sm TGR inh 17.8µM, Pf growth 48h inconclusive (no result: NS1 function inh)
CC1OC(CCc2cccc(Cl)c2)Cc2[nH]c(=S)[nH]c(=O)c21 (stereo not given)	none (no result: Pf growth 96h, Sm TGR inh, NS1 function inh, Pf growth 48h)
CC(C)[C@H](NC(=O)OC(C)(C)C)c1cc(C(=O)N(C)CCN(C)C)c(N)s1	none (no result: Pf growth 96h, Sm TGR inh, NS1 function inh, Pf growth 48h)
CCc1nc(Sc2nnnn2-c2ccccc2)c2c3c(sc2n1)CCCC3	Pf growth 96h inconclusive, Pf growth 48h 12µM
COc1ccc(C(C(=O)NC2CCCCC2)N(Cc2ccco2)C(=O)c2snc(C(N)=O)c2N)cc1 (stereo not given)	Pf growth 96h inconclusive, Pf growth 48h inconclusive
Cc1ccc(C(=O)Nc2ccccc2C(=O)N2CCCCC2C)cc1 (stereo not given)	Pf growth 96h 12µM
CCN(CC)CCCNC(CC(=O)O)C(=O)O (stereo not given)	none (no result: AMA1 RON2 block, Pf growth 96h, Sm TGR inh, Pf growth 48h)
O=C(/C=C/c1ccc([N+](=O)[O-])cc1)/C=C/c1ccco1	Sm TGR inh 4.47µM, Pf growth 48h inconclusive (no result: AMA1 RON2 block)
COc1ccc(/C=N/Nc2cc(N3CCOCC3)ncn2)c(OC)c1	Pf growth 96h inconclusive
CCN1CCN(c2ccccc2NC(=O)C(C)Oc2ccc(C(C)=O)cc2)CC1 (stereo not given)	Pf growth 96h inconclusive, Pf growth 48h inconclusive (no result: NS1 function inh)
CC(=O)N1CCN(C(=O)c2ccc(C)c(S(=O)(=O)N3CCCCC3)c2)CC1	none (no result: Pf growth 96h, Sm TGR inh, NS1 function inh, Pf growth 48h)
O=C1c2ccccc2C(=O)N1CCCc1nc(-c2ccccn2)no1	NS1 function inh inconclusive (no result: Pf growth 96h)
Cc1cc2nc(SCC(=O)Nc3ccccc3C(=O)O)[nH]c2cc1C	Pf growth 96h inconclusive (no result: NS1 function inh)
Cc1ccc(-c2nnc(Nc3ccc(CC(N)=O)cc3)c3ccccc23)cc1S(N)(=O)=O	none
CCCCCC1CCC(c2n[nH]c(=S)n2C)CC1 (stereo not given)	Pf growth 96h 5.9µM, Pf growth 48h inconclusive
O=C(Cc1ccccc1)N/N=C/c1ccc(OC(=O)/C=C\c2ccco2)cc1	Sm TGR inh 35.5µM
CCOC(=O)C1=C(O)CSC1=Nc1ccc(Cl)cc1	Pf growth 96h 10µM, Pf growth 48h 10µM
Cc1ccc(N2CN=c3s/c(=C\c4cccnc4)c(=O)n3C2)cc1	Pf growth 48h inconclusive
O=C(/C=C/c1ccco1)NCC(=O)N/N=C/c1ccc([N+](=O)[O-])cc1	Sm TGR inh 8.91µM (no result: NS1 function inh)
O=C(c1cc2ccccc2oc1=O)N(Cc1cccc(Cl)c1)C1CCS(=O)(=O)C1 (stereo not given)	none (no result: AMA1 RON2 block, Pf growth 96h, NS1 function inh, Pf growth 48h)
CC(C)(C)NC(=O)CC1C[C@H](C(=O)N2CCCCC2)[C@@]2(CCc3ccccc3)c3[nH]c4ccccc4c3CCN2C1=O (stereo not given in full)	none (no result: Pf growth 96h, Sm TGR inh, NS1 function inh, Pf growth 48h)
CCOc1ccccc1C(=O)N/N=C/c1coc2ccc(C)cc2c1=O	none
Cc1ccc(NC(=O)CSc2nnc3n2CCCCC3)cc1S(=O)(=O)N1CCOCC1	none (no result: Pf growth 96h, Sm TGR inh, NS1 function inh, Pf growth 48h)
CCN(CC)CC#Cc1ccc(C)cc1	none
COc1ccc(OC)c(-c2nnc3n(CCc4ccccc4)c(=O)c4ccccc4n23)c1	none (no result: AMA1 RON2 block, Pf growth 96h, NS1 function inh, Pf growth 48h)
CCOC(=O)C1CCN(CC(=O)Nc2c(C(=O)OC)[nH]c3ccc(Cl)cc23)CC1	Pf growth 96h inconclusive, Pf growth 48h 13.1µM
CC(C)CN1C(=O)C(=O)N(CC(=O)N(C)CC(=O)Nc2ccc(F)cc2)C1=O	none (no result: NS1 function inh)
COc1ccccc1NC(=S)NC(NC(=O)c1ccco1)C(Cl)(Cl)Cl (stereo not given)	Pf growth 48h inconclusive
Clc1cccc(N2CCN(c3ncnc4c3nc3n4CCCCC3)CC2)c1	none (no result: AMA1 RON2 block, Pf growth 96h, NS1 function inh, Pf growth 48h)
CCCOc1ccc(/C(O)=C2/C(=O)C(=O)N(CCN(C)C)C2c2ccco2)cc1 (stereo not given)	Pf growth 96h inconclusive, Sm TGR inh 45µM
COC(=O)N/N=C/c1ccc(OC(=O)/C=C/c2ccco2)cc1	AMA1 RON2 block inconclusive, Sm TGR inh inconclusive
CCN(c1ccccc1)S(=O)(=O)c1ccc(Cl)c(NC(=O)COC(=O)c2cc(O)c3ccccc3c2O)c1	Pf growth 96h 12µM, Sm TGR inh 3.5µM, Pf growth 48h 13µM (no result: AMA1 RON2 block)
C=CCN1C(=O)C(Cc2ccc(OC)cc2)S/C1=N/N=C/c1ccco1 (stereo not given)	Pf growth 96h inconclusive, Sm TGR inh 39.8µM, Pf growth 48h 9.28µM
Cc1ccc(/C=C2\SC(=S)N(C3CCS(=O)(=O)C3)C2=O)o1 (stereo not given)	Sm TGR inh inconclusive
CCOC(=O)CN(C(=O)COc1nc(-c2ccccc2)cc(C)c1C#N)c1ccc(C)cc1	Pf growth 96h 5.9µM, Pf growth 48h 13µM
CCOc1cc2c(cc1OCC)-n1cccc1C(c1cc(OC)ccc1F)NC2 (stereo not given)	AMA1 RON2 block inconclusive, Pf growth 96h 2.9µM, Pf growth 48h inconclusive
Cn1cc(C(=O)c2ccc(Cl)cc2Cl)cc1C(=O)N/N=C(\N)COc1ccc(Cl)cc1	Pf growth 96h 9.28µM
Cc1cc(C)nc(NS(=O)(=O)c2ccc(NC(=S)NC(=O)c3ccco3)cc2)n1	Sm TGR inh 14µM
O=C(c1ccc(C(F)(F)F)cc1)C1CCCN(Cc2ccncc2)C1 (stereo not given)	Pf growth 48h 12µM
Cc1oc(-c2ccc(C(=O)NCCC(C)C)cc2)nc1CS(=O)(=O)c1ccccc1	Sm TGR inh 35µM (no result: AMA1 RON2 block, Pf growth 96h, NS1 function inh, Pf growth 48h)
O=C(/C=C/c1ccco1)Oc1cccc2cccnc12	Pf growth 96h 5.86µM, Sm TGR inh inconclusive, Pf growth 48h 5.22µM
Fc1ccc(/C=N/Nc2cc(N3CCOCC3)ncn2)cc1	Pf growth 96h inconclusive
Cc1cc(NC(=O)CCl)on1	Pf growth 96h inconclusive, Sm TGR inh 16µM, Pf growth 48h 10µM (no result: NS1 function inh)
COC(=O)c1[nH]c2ccc(Cl)cc2c1NC(=O)CCN1CCN(C2CCCCC2)CC1	Pf growth 96h 3.7µM, Pf growth 48h 11.7µM
Cc1csc(N/N=C/c2ccc(O)c([N+](=O)[O-])c2)n1	Pf growth 96h inconclusive, Sm TGR inh 10µM (no result: Pf growth 48h)
CC(=O)Nc1ccc(-n2c(CCC(=O)O)ccc2-c2ccc(Br)cc2)cc1	Sm TGR inh 35µM (no result: AMA1 RON2 block, Pf growth 96h, NS1 function inh, Pf growth 48h)
CCOc1c(Br)ccc2c1sc1nc[nH]c(=O)c12	Pf growth 96h 9.28µM
CCOC(=O)c1c(-c2ccc(C)cc2)csc1NC(=O)c1nc(SCC)ncc1Cl	none (no result: AMA1 RON2 block, Pf growth 96h, NS1 function inh, Pf growth 48h)
CCCS(=O)(=O)c1c(S(=O)(=O)CCC)c2c(N)cccn2c1C(=O)c1ccc(OC)cc1	Pf growth 48h inconclusive
O=C(C=Cc1ccco1)c1ccco1	none (no result: Pf growth 96h, Sm TGR inh, NS1 function inh, Pf growth 48h)
CCNc1nc(NCC)n2c(SCC(=O)Nc3ccc(Br)cc3F)nnc2n1	Pf growth 96h inconclusive, Pf growth 48h 12µM (no result: NS1 function inh)
CCn1cc(C(=O)NCCCN2CCCC(C)C2)c(=O)c2cc(S(=O)(=O)N(C)C3CCCCC3)ccc21 (stereo not given)	Pf growth 96h 11.7µM, Pf growth 48h inconclusive

Source: PubChem BioAssay
